For 9 compounds, growth results are on record in PubChem BioAssay (NCI).

This is part of a sample that, as a whole, favours compounds with a hit. Of some 83,000 tested, about 20% had one in any assay.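 Activity criterion: percent growth below 10, measured after cells in 96-well plates were exposed to a single compound concentration for 48 hours.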 Unmarked numbers belong to inactive results. The source made the active and inactive calls.

Holding throughout (assay): NCI-60 one-dose screen, 48 h (100 = growth as untreated, 0 = no growth, -100 = all killed)
Common to all, as to details: 10 µM unless noted

Assay [1] relates to SR leukemia.
Assay [2] relates to OVCAR-8 ovarian.
In assay [3] the test system is OVCAR-5 ovarian.
In assay [4] the test system is OVCAR-4 ovarian.
Assay [5] relates to SK-OV-3 ovarian.
Assay [6] has as its system IGROV1 ovarian.
Assay [7] relates to OVCAR-3 ovarian.
Assay [8] relates to HS 578T breast.
Assay [9] deals with NCI/ADR-RES ovarian.
The test system of assay [10] is T-47D breast.
Assay [11] deals with BT-549 breast.
Assay [12] has as its system MDA-MB-435 melanoma.
Assay [13] deals with SW-620 colon.
Assay [14] has as its system MCF7 breast.
For assay [15], the system named is HCT-116 colon.
Assay [16] deals with HCC-2998 colon.
For assay [17], the system named is KM12 colon.
Assay [18] has as its system RPMI-8226 leukemia.

Turning to `CCOc1ccc2nc(NC(=O)Nc3ccccc3C)sc2c1`, the growth is 24.3% in [1]; 74.7% in assay [2]; 80.2% in assay [3]; 80.2% in assay [4]; 82.3% in assay [5]; 49.5% in assay [6]. Further, the growth in assay [7] is 20.7%; in assay [8], 50.5%; in assay [9], 22.8%; in assay [10], 47.7%; in assay [11], 53.8%; in [12], -11.1% (active). Also, the growth in assay [13] was 29.2%; in [14] it was 27.7%; in assay [15], 39.8%; in assay [16], 81.4%; in assay [17], 40.7%.

Regarding `O=C(C[n+]1ccnc2ccccc21)c1ccc(O)c(O)c1`, the growth is 7.3% (active) in [1]; 48.4% in [2]; 70.5% in assay [3]; 46.6% in [4]; 112% in assay [5]; 51.4% in assay [6]. Also, the growth in assay [7] is 21.7%; in assay [8], 94.4%; in assay [9], 57.2%; in assay [10], 45%; in assay [11] it was 51.7%; in assay [13], 24%. Moreover, the growth in assay [14] was 12.5%; in assay [15], 7.08% (active); in assay [16] it was 81.2%; in assay [17] it was 82.3%.

In the case of `O=C(Nc1ccccc1)Nc1nc2ccc([N+](=O)[O-])cc2s1`, the growth was 2.29% (active) in assay [1]; 12.1% in [2]; 12.1% in assay [3]; -4.54% (active) in assay [4]; -7.62% (active) in [5]; 19.7% in assay [6]. In addition, the growth in assay [7] is 4.1% (active); in assay [8], 5.92% (active); in [9], 2.34% (active); in assay [10], -14.3% (active); in [11] it was -11.8% (active); in [12] it was 2.4% (active). Further, the growth in assay [13] was 11.5%; in assay [14], 2.9% (active); in assay [15], 4.52% (active); in assay [16], 10.8%; in [17] it was 3.66% (active).

Turning to `CC1OC(O[C@@H]2C(O)C(CO)OC(O[C@H]3COC(O[C@H]4CC[C@]5(C)[C@H]6CC[C@]78OC[C@@]9(CC[C@](C)(C=O)C[C@H]97)[C@H](O)C[C@@]8(C)[C@]6(C)CC[C@H]5C4(C)C)[C@@H](OC4OC(CO)[C@@H](O)[C@@H](O)[C@@H]4O)[C@@H]3O)[C@H]2OC2OC[C@@H](O)[C@@H](O)[C@@H]2O)[C@@H](O)[C@@H](O)[C@H]1O` (some centres not stated), the growth was -18.3% (active) in assay [1]; 32.9% in [18]; 27.1% in [2]; -78.7% (active) in assay [3]; -93.9% (active) in [5]; 43.8% in [6]. Besides, the growth in assay [7] was 79.4%; in assay [8], -36.9% (active); in [9], 46.1%; in [10], 53.1%; in assay [11], -56.9% (active); in assay [12], -55.1% (active). Also, the growth in [13] was 10%; in assay [14] it was 11%; in assay [15], -65.9% (active); in assay [17], 23.7%.

In the case of `Cc1[nH]nc2ccc(-c3nc4cnc(N5CCN(C)CC5)cn4c3Nc3ccc(F)cc3Br)cc12`, the growth in assay [1] is 4.63% (active); in assay [18] it was -6.49% (active); in [2], 6.47% (active); in [3] it was 80.3%; in [5] it was 97.4%; in [6] it was 59.7%. Besides, the growth in [7] is 10.5%; in [8] it was 91.5%; in assay [9], 49.4%; in [10] it was 38.9%; in assay [11] it was 91.1%; in [12], 30.7%. The growth in assay [13] is 32.8%; in [14], 15.5%; in assay [15], 11%; in assay [17] it was 59.3%.

Take `COc1ccc(/C=N/Nc2nc(Nc3ccccc3)nc(Nc3ccc(S(N)(=O)=O)cc3)n2)cc1`: the growth in assay [1] was 48.5%; in assay [18], 47.7%; in assay [2] it was 67.6%; in [3], 85.6%; in assay [5], 105%; in assay [6], 58.7%. In addition, the growth in [8] is 58.3%; in assay [9], 96.3%; in assay [11] it was 85.7%; in assay [12] it was 76.6%; in [13], 72.4%; in [14] it was 41%. Moreover, the growth is 50.2% in [15], 87% in [16] and 74.4% in [17].

For `Cc1cccc(NC(c2cc3cccc4ccc5cccc2c5c43)c2nnnn2C(C)(C)C)c1C` (configuration not stated), the growth in [1] is 86.3%; in assay [18] it was 86.9%; in assay [2], 92.8%; in assay [3] it was 87%; in assay [5], 77.4%; in assay [6], 73.6%. Also, the growth is 88% in assay [8]; 89.4% in assay [9]; 68.4% in assay [10]; 99.2% in [11]; 93% in [12]; 93.7% in [13]. Further, the growth in assay [14] is 66.9%; in assay [15], 70.5%; in assay [16], 99.6%; in [17], 95.8%.

As for `CC1(C)CC[C@]2(C(=O)O)CC[C@]3(C)C(=CCC4[C@@]5(C)C[C@@H](O)[C@@H]6OC(c7ccccc7O)OC[C@@]6(C)C5CC[C@]43C)C2C1` (some centres not stated), the growth in [1] is 53.3%; in assay [18] it was 55.4%; in assay [2], 53.1%; in [3] it was 103%; in assay [5], 80%; in assay [6], 57.2%. In addition, the growth in assay [7] is 47.4%; in assay [8] it was 80.6%; in [9], 34.6%; in assay [10], 57.7%; in assay [11], 42.4%; in assay [12], 77.5%. Also, the growth was 37.8% in assay [13]; 62.8% in [14]; 4.38% (active) in assay [15]; 34.9% in [16]; 24.5% in [17].

With `O=C(CSc1ccc(-c2nc3ccccc3[nH]2)cn1)N1CCN(c2ccccc2F)CC1`, the growth in [1] was 52.5%; in assay [18], 50.2%; in [2], 37.4%; in assay [3], 107%; in assay [5] it was 95.4%; in [6] it was 80.7%. Besides, the growth was 50.7% in [7]; 89.4% in [8]; 29% in assay [9]; 16.7% in assay [10]; 27.8% in assay [11]; 53.9% in assay [12]. Also, the growth in assay [13] was 106%; in [14] it was 55.7%; in assay [15], 68.1%; in assay [16], 96.5%; in assay [17], 68.8%.
